The results in this text go back to PubChem BioAssay (NCI).

The structures appear in SMILES notation. This is part of a sample that, as a whole, favours compounds with a hit. Of some 83,000 tested, about 20% had one in any assay.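 Compound tested at a single concentration for 48 hours in 96-well plates; a percent growth value below 10 was scored as active.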 Unmarked numbers belong to inactive results. Active and inactive are the calls of the source.

For the experiment, the system named is HT29 colon. In words: NCI-60 one-dose screen, 48 h (100 = growth as untreated, 0 = no growth, -100 = all killed). To be noted: 10 µM unless noted. As for the experimental part:
Growth inhibition of the HT29 human tumor cell line is measured as a screen for anti-cancer activity. Cells are grown in 96 well plates and exposed to the test compound for 48 hours. Compounds are tested at a single concentration, which is 10^-5 M for most compounds. The reported endpoint is percent growth (GI% or GIPRCNT), where numbers from 0 - 100% represent growth inhibition, and numbers from -100% - 0 represent cell death. For example, a value of 40 represents 60% growth inhibition. A value of 0 means no net growth occurred over the course of the experiment. A value of -40 indicates 40% of cells at the beginning of the experiment died by the end of the experiment. A value of -100 means all cells are dead at the end of the experiment.
NCI-60 Human Tumor Cell Lines Screen was performed using the standard one-dose NCI protocol, which is described in more detail at https://dtp.cancer.gov/discovery_development/nci-60/default.htm.
Compounds with GIPRCNT values below 10 were considered active. Activity score was based on GIPRCNT using the following formula: […]
Score is 0 for GIPRCNT values of 100 or above, 50 for GIPRCNT values of 0, and 100 for GIPRCNT values of -100.
Take `C=C(C[C@@](O)(C(=O)Oc1ccccc1)C(=O)C1CCCCC1)c1ccccc1`: the growth was 103%. Under `CN(C)c1ccc2c(c1)/C(=N/O)c1ccccc1-2` stands 81.4%. Under `Cn1cc(-c2csc(-c3c[nH]c4ncccc34)n2)c2cc(F)cnc21` stands 90.6%; under `S=C(Nc1ccc(C2=NCCN2)cc1)Nc1ccc(C2=NCCN2)cc1`, 101%. Under `O=C(C(=O)N1CCCCC1)c1ccc(OC2OC(CO)C(O)C(O)C2O)cc1` (stereo not given) stands 100%.

With `O=c1cc(-c2cccnc2)oc2c1ccc1ccccc12`, the growth is 59%. Under `O=[N+]([O-])c1ccc(Oc2cccc(C(F)(F)F)c2)c([N+](=O)[O-])c1` stands -4.93% (active); under `COc1cc(/C=C/C(=O)N2CCN(C(=O)/C=C/c3ccccc3)CC2)cc(OC)c1OC`, 104%; under `Cc1nn(-c2ccc(Cl)cc2)c2nc3c(nc12)C(=O)c1ccccc1-3`, 65.1%. Under `CC(C)(C)c1ccc(S(=O)(=O)O)s1` stands 106%; under `COC(=O)[C@]1(CCSC)N[C@H](c2cn(-c3ccccc3)nc2C)[C@@H]2C(=O)N(c3ccccc3)C(=O)[C@@H]21`, 103%.

`O=C(Nc1ccc(Cl)cc1)Nc1ccc(Oc2nncc3ccccc23)cc1`: the growth is 0.517% (active).

Take `O=C(/C(=C/c1cccc([N+](=O)[O-])c1)c1ccccc1)c1ccccc1`: the growth is 52.7%. Under `CCCCCCC/C(=N\N=C(N)N)c1ccc(O)cc1` stands 3.57% (active); under `CC1=NN(c2ccccc2Cl)C(=O)/C1=C\c1cn(S(=O)(=O)c2ccc(C)cc2)c2ccccc12`, 122%. Under `COc1cc(/C=C2\CCC/C(=C\c3ccc(OCC4CO4)c(OC)c3)C2=O)ccc1OCC1CO1` (stereo not given) stands -15% (active).

Turning to `COc1ccc(Nc2nccc(N3CCN(c4c5ccc(Cl)cc5nc5ccc(OC)cc45)CC3)n2)cc1`, the growth is 44.6%. As to `COc1c(C)c2c(c(O)c1C/C=C(\C)CCC(=O)OCCN1CCOCC1)C(=O)OC2`, the growth was 1.17% (active). With `CCOC(=O)c1c2c(c(C)n1Cc1ccccc1)-c1nc(N)ncc1CC2`, the growth was 115%. Take `Cc1cc(NC(=O)Nc2cc(Cl)ccc2C)no1`: the growth was 106%. Under `COc1cc(/C=C/C(=O)Nc2cccnc2Nc2cc(OC)c(OC)c(OC)c2)cc(OC)c1OC` stands 94.3%; under `C[C@]12C[C@H](O)[C@H]3[C@@H](CCC4=CC(=O)CC[C@@]43C)[C@@H]1CC[C@@H]2C(=O)CO`, 108%.

For `Nc1ccc(S(=O)(=O)Nc2ncccn2)cc1`, the growth is 105%.

In the case of `CCCCCCCC1(C)NC(=O)NC1=O` (stereo not given), the growth is 114%. Under `O=C(Nc1cccc([N+](=O)[O-])c1)c1cccc(C(=O)Nc2cccc([N+](=O)[O-])c2)c1` stands 88.5%; under `O=[P@@]1(c2ccccc2)O[C@H](COCc2ccccc2)[C@@H](OCc2ccccc2)[C@H](OCc2ccccc2)[C@H]1NCc1ccccc1`, 10.9%; under `CCN(CC)c1ccc(N=Nc2cc(Cl)ccc2Cl)c(NC(=O)CCC(=O)O)c1`, 111%.

Turning to `COc1cc(/C=C2\COc3ccc(O)cc3C2=O)cc(OC)c1`, the growth is 12%.

Take `CC(C)[O-].CC(C)[O-].CN(CCN(C)Cc1cc(F)cc(F)c1[O-])Cc1cc(F)cc(F)c1[O-].[Ti+4]`: the growth was -25.7% (active).

`O=C1C2C3C=CC(O3)C2C(=O)N1Nc1ccccc1` (stereo not given): the growth was 112%. Turning to `O=C(NCCc1ccccc1)C1CCC(=O)N1Cc1ccc(Br)cc1` (stereo not given), the growth is 85.6%. On to `O=C(/C=C/c1cccnc1)/C=C/c1cccnc1`, for which the growth was -55.2% (active).

On to `Cn1c(N)c(N=O)c(=O)[nH]c1=O`, for which the growth is 98.8%. Regarding `Cc1nc(N)[nH]c(=O)c1C`, the growth is 107%. Under `CCOC(=O)C(C(C)=O)c1nc2sc3cc(Cl)ccc3n2c(=N)c1C#N` (stereo not given) stands 52.8%; under `CCOc1cc(C(C)(C)C)ccc1C1=N[C@H](c2ccc(Cl)cc2)[C@H](c2ccc(Cl)cc2)N1C(=O)N1CCN(CC#Cc2cccc3c2CN([C@@H]2CCC(=O)NC2=O)C3=O)CC1`, 12.6%. Take `c1ccc(-n2nnnc2-c2cccc3ccccc23)cc1`: the growth is -1.01% (active). Under `CSc1nnc(C2=CC(=O)c3ccccc3C2=O)n1-c1ccccc1` stands 110%.

For `Cc1ccc(C(C)C)cc1NC(=O)Nc1ccc([N+](=O)[O-])cc1`, the growth was 12.4%. In the case of `CCS(=O)(=O)OCCCl`, the growth was 104%.
